Source: article PMC10668032, “Altered binding affinity of SIX1-Q177R correlates with enhanced WNT5A and WNT pathway effector expression in Wilms tumor”
In all, about 33,000 sequences were measured (“e-score”: median about -0.05, highest 2% from about 0.38 on). The full list was thinned out, with the highest values kept by preference.

molecular target: T1, SIX1-Q177R homeodomain (human, UniProt Q15475 108-198, Q177R); assay: universal protein binding microarray; Universal all-10-mer PBM (8x60K, AMADID 030236), 300 nM GST-tagged protein, Alexa Fluor 488 anti-GST; buffer, salt, pH and temperature not stated (as in Berger); high values mean tight binding; conditions: protein: ivt; tags: N-terminal GST; dsDNA, one strand shown
T1 sequence: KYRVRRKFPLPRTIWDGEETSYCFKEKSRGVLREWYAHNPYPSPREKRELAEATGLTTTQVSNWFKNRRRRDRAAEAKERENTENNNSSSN
Procedure, shortened: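 Duplicate protein binding microarrays (universal 'all 10-mer', 8×60K format) were incubated with GST-tagged homeodomains at 300 nM final concentration. Binding was quantified as 8-mer E-scores with the Universal PBM Analysis Suite.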

Sequence	binding signal
GAGCACCC	0.283 ± 0.0502 E-score
AAAACACT	0.301 ± 0.0568 E-score
ACACGGAA	0.398 ± 0.0244 E-score
CCATGGGA	0.153 ± 0.052 E-score
GCTGTGGA	0.17 ± 0.0188 E-score
CACTACGC	0.166 ± 0.0306 E-score
CACGTGCG	0.171 ± 0.0176 E-score
CACTTCCA	0.202 ± 0.0394 E-score
CATACTCC	0.21183 ± 0.000205 E-score
CGGTGTCC	0.489 ± 0.00456 E-score
CAGGTGTA	0.464 ± 0.00823 E-score
AGGTGTGA	0.4098 ± 0.00286 E-score
CACTCTTA	0.164 ± 0.0568 E-score
ACCCGGAC	0.171 ± 0.0263 E-score
GATTACAC	0.451 ± 0.00984 E-score
AGTGTCGA	0.408 ± 0.0268 E-score
GGATCCCC	0.298 ± 0.0202 E-score
CGTGTATA	0.367 ± 0.0156 E-score
CGTGTAAG	0.428 ± 0.0306 E-score
CCCCCGGA	0.263 ± 0.00617 E-score
TGATACCA	0.325 ± 0.0116 E-score
ACACCGCA	0.4797 ± 0.00463 E-score

Sequence	binding signal
GAGTACTC	0.1739 ± 0.000948 E-score
ACCACCGC	0.199 ± 0.00668 E-score
CTGGATAC	0.222 ± 0.0101 E-score
TGGGAACA	0.172 ± 0.0191 E-score
ACGTAACA	0.199 ± 0.0228 E-score
CCACCCGA	0.206 ± 0.00492 E-score
GATCCCCA	0.267 ± 0.0387 E-score
CGCTTACA	0.196 ± 0.0288 E-score
GCACAACA	0.156 ± 0.0323 E-score
GGAGGGTA	0.224 ± 0.0107 E-score
GGCGTTAC	0.154 ± 0.00446 E-score
GTAGTACA	0.277 ± 0.0241 E-score
CGGGCGAC	0.215 ± 0.0122 E-score
AATGACTC	0.245 ± 0.00746 E-score
CACGAGGG	0.189 ± 0.00843 E-score
CCGATCCA	0.188 ± 0.0051 E-score
CCAACTAG	0.223 ± 0.00917 E-score
ACACTACA	0.41 ± 0.0193 E-score
ATAGTGTA	0.391 ± 0.0352 E-score
CGGGAACA	0.157 ± 0.0155 E-score
CCCAGGCG	0.167 ± 0.0378 E-score
AATCTACA	0.22 ± 0.0213 E-score

Sequence	binding signal
CGTGTCAG	0.441 ± 0.0089 E-score
CCCTTCTA	0.177 ± 0.0196 E-score
CCCCAACA	0.278 ± 0.00752 E-score
AATAGACA	0.187 ± 0.00716 E-score
GAAGACAC	0.38 ± 0.00523 E-score
CGGTGATC	0.163 ± 0.0497 E-score
GTAACACA	0.223 ± 0.0443 E-score
CCCGAACA	0.1699 ± 0.00103 E-score
ACCATCAG	0.181 ± 0.0146 E-score
GCTACCAC	0.181 ± 0.00856 E-score
GGTATCGA	0.2937 ± 0.0007 E-score
AATGCACC	0.162 ± 0.026 E-score
GGATACAA	0.161 ± 0.00762 E-score
ACTCTGAC	0.172 ± 0.00272 E-score
GGTTGCAC	0.183 ± 0.0188 E-score
GTATCAGA	0.284 ± 0.0131 E-score
ACACGAAG	0.346 ± 0.00991 E-score
GGGTCACA	0.202 ± 0.0391 E-score
ACACTGCG	0.383 ± 0.00512 E-score
GGAAACAC	0.374 ± 0.004 E-score
GGTGTCAC	0.4915 ± 0.00356 E-score
CTCACACC	0.393 ± 0.0106 E-score

Sequence	binding signal
GATACCCC	0.419 ± 0.00493 E-score
AACCCCGG	0.2652 ± 0.00233 E-score
CGCGACCC	0.169 ± 0.0418 E-score
ACCCCGGG	0.302 ± 0.0198 E-score
CTACACTC	0.412 ± 0.0145 E-score
CACACCCG	0.423 ± 0.0208 E-score
TACACAAA	0.247 ± 0.0503 E-score
CATAACAC	0.426 ± 0.00624 E-score
ACCCGGCT	0.202 ± 0.0126 E-score
CCCTCTGA	0.153 ± 0.0264 E-score
CACGAGAC	0.154 ± 0.0312 E-score
GAACCCAC	0.19 ± 0.0124 E-score
CCCCGCAA	0.17 ± 0.00535 E-score
GGAGTCAC	0.3325 ± 0.00242 E-score
ACGGTGCT	0.179 ± 0.0133 E-score
AGGTACTC	0.166 ± 0.0232 E-score
CGAGACAC	0.389 ± 0.0103 E-score
CACTTGAC	0.258 ± 0.0158 E-score
GCATACAC	0.406 ± 0.00565 E-score
AATGGGGT	0.246 ± 0.0257 E-score
GGACACAC	0.382 ± 0.0328 E-score
CCCTGCAC	0.178 ± 0.0222 E-score

Sequence	binding signal
GGGGTTCA	0.256 ± 0.0435 E-score
ATGTGGTG	0.271 ± 0.0248 E-score
GTTGGACA	0.245 ± 0.0116 E-score
CCCTCACG	0.165 ± 0.0328 E-score
ACTCCACA	0.206 ± 0.00721 E-score
TCGTTACA	0.278 ± 0.00887 E-score
CCCCGAGC	0.198 ± 0.0241 E-score
ACCATACA	0.3199 ± 0.00166 E-score
GTGTGGAA	0.193 ± 0.0214 E-score
GCCTACGC	0.167 ± 0.0292 E-score
CACTAATG	0.164 ± 0.0232 E-score
ACCCGACT	0.207 ± 0.0388 E-score
ACACATGG	0.185 ± 0.0286 E-score
AGATACCT	0.179 ± 0.011 E-score
GAAGGGTA	0.169 ± 0.0222 E-score
CCCCGAAC	0.181 ± 0.00559 E-score
AGTGCGGA	0.161 ± 0.0458 E-score
ACCCGGGT	0.377 ± 0.0131 E-score
CAGTGTTA	0.402 ± 0.00939 E-score
GGGGGTAC	0.331 ± 0.0182 E-score
AGACCCCG	0.281 ± 0.0369 E-score
AGGCGGGG	0.159 ± 0.0183 E-score
